# High-throughput results from PubChem.
# This is a sample that favours compounds with a hit; in the whole collection about 10% have one here.
# HEK293 tox – kills HEK 293 cells; HEK 293 viability, ATP luminescence (CellTiter-Glo), 48-72 h; 6.6% of 94,000 active; Potency, µM (series often up to 115 µM), for the others: top-dose activity change, negative = cytotoxicity, hits mostly inhibitors; note: nearly all actives have a fitted effect of over 60% in size
#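 Cytotoxicity was scored by loss of ATP-coupled luminescence (CellTiter-Glo) in HEK 293 cells. Compound treatment ran 48 or 72 hr at 37 degree Celsius, 5% CO2, 95% humidity.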
# Luciferase inh – blocks purified firefly luciferase enzyme activity | purified P. pyralis luciferase, luminescence, biochemical | P08659 | AID 1347043 | 2.5% of 76,000 active | Potency, µM (series often up to 115 µM), usual class: inhibitors; note: nearly all actives have a fitted effect of over 65% in size
# Target sequence (P08659 whole entry, looked up): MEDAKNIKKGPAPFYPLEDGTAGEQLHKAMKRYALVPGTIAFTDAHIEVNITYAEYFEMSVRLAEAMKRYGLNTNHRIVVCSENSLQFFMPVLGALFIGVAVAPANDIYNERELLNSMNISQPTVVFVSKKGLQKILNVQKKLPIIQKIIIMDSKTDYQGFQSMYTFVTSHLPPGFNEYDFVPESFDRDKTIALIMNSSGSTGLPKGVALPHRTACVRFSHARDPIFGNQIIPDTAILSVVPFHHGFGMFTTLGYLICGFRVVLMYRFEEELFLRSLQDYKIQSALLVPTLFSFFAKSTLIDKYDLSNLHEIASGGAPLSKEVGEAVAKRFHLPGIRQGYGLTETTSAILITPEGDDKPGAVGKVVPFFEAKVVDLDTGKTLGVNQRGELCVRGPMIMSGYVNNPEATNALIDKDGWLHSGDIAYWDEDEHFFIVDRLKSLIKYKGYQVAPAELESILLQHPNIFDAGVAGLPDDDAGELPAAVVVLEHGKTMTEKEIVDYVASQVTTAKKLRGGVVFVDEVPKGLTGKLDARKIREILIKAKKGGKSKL
#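 Cell-free enzyme assay, 10nM P. pyralis luciferase, luciferin and ATP each at 10uM. Inhibition profiled over a 6-point titration, read as luminescence.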
# hNpr1 antagonist – antagonists of human natriuretic peptide receptor Npr1; P16066; HEK293 hNpr1 GloSensor cGMP, ANP-stimulated luminescence; Potency, µM (highest dose often 46.3 µM), for inactives: at the highest dose activity change, negative = inhibition, usual class: inhibitors; 1.6% of 76,000 active; AID 1347048; calls by dose curve; note: nearly all actives have a fitted effect of over 60% in size
#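 Compound pre-incubated 30 min at room temperature on GloSensor-loaded HEK293 cells stably carrying hNpr1 and the pGS-40F cGMP biosensor. Stimulation uses hNppA at 0.1 nM final; luminescence is taken at baseline and 20 min post-agonist.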
# NIH3T3 tox – cytotoxic compounds in NIH 3T3 cells; 4.3% of 94,000 active; AID 1345082; NIH 3T3 viability, CellTiter-Glo ATP luminescence, 48-72 h; Potency, µM (highest dose often 96.7 µM), for inactives: at the top dose activity change, negative = cytotoxicity, usual class: inhibitors; note: nearly all actives have a fitted effect of over 55% in size
#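 First NIH 3T3 cells are plated at 400 cells/well; next compound is pinned in; then plates incubate 48 or 72 hr at 37 °C; finally CellTiter-Glo is added and luminescence read after 10 min.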
# GPT2 inh – inhibitors of human GPT2 alanine aminotransferase; Q8TD30; Recombinant GPT2, coupled pyruvate oxidase/HRP Amplex Red fluorescence; Potency, µM (highest dose often 57.7 µM), inactives show top-dose activity change, negative = inhibition, usual class: inhibitors; 0.25% of 100,000 active; AID 1671188; note: nearly all actives have a fitted effect of over 60% in size
#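 Inhibition is scored from Amplex Red fluorescence generated when pyruvate oxidase and HRP act on pyruvate released by GPT2. Reactions contain 10ng/uL enzyme, 250uM a-KG and 2mM L-alanine and run 30 min at room temperature.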
# An asterisk follows results filed as active; i = inactive; ? = inconclusive; . = no result shown; ! = repeats disagree; [ ] = dose if it differs, or a comment. Unless noted, calls come from the whole dose curve; as a rule, active = well fitted curve in the direction sought with a large enough effect; inconclusive = small, poorly fitted or top-dose-only effect, or another doubt; inactive = no such curve, though single readings can be large; an effect the other way counts as inactive or inconclusive. % is set by controls: 0 for no effect and ±100 for the full control effect; potency is the fitted concentration of half-maximal effect.
SMILES,HEK293 tox,Luciferase inh,hNpr1 antagonist,NIH3T3 tox,GPT2 inh
CCc1ncc(C(=O)NC(c2ccc(C)cc2)c2cccs2)cn1 (centres undefined),?,i,-17%,?,-21%
Cc1nnc(-c2cc(-c3cccc(N(C)C)c3)ccn2)n1Cc1ccccc1,89µM*,?,4%[70.6 µM],50µM*,-12%[88.5 µM]
O=C1CCCCN1CCNc1ccc(-c2nc(-c3ccccc3F)no2)cn1,?,14µM*,-29%,?,i
O=S(=O)(c1ccccc1Cl)N1CCCC(CO)(Cc2cccc(Cl)c2)C1 (centres undefined),25µM*,i,-27%,?,i
CNC(=O)c1cc(C2CC2)nc2onc(C3CCCN3[S+](=O)([O-])c3cccs3)c12 (centres undefined),-11%,.,.,-17%,.
c1coc(CN2CCC(NC3CCCN(c4nc5ccccc5s4)C3)CC2)c1 (centres undefined),?,i,0%,?,i
Cn1c(=O)c2ccnn2c2ccc(C(=O)NCC3CCN(Cc4cccc(F)c4)CC3)cc21,79µM*,i,2%,?,i
CN1CCN(c2ccc3ncc(Nc4cccc(C(F)(F)F)c4)n3n2)CC1,100µM*,i,-26%[70.6 µM],?,?
Fc1cc(Nc2ncc(-c3cccnc3)c3c2OCC3)cc(N2CCOCC2)c1,?,?,-3%[70.6 µM],?,i
CC(c1ccc(-c2ccc(N(C)C)nn2)cc1)N(C)C (centres undefined),3%,16µM*,?,-11%,-5%
O=C(c1ccc(F)cc1)N1CCC(c2nn(-c3ccc(Cl)cc3)c(=O)[nH]2)CC1,?,i,-5%,-26%,?
CCC(=O)Nc1ccc(-c2c(-c3cc(OC)cc(OC)c3)nn(-c3ccc(C)cc3)c2OC(C)=O)cc1,?,i,-21%,-22%,6.3µM*
O=C(Nc1cc(-c2cccnc2)nn1-c1ccccc1)c1cccc(Cl)c1,?,.,.,?,i
Cc1c(-c2ccc(F)cc2)[nH]c2ccc(CNC(=O)CCN3CCCO3)cc12,32µM*,25µM*,?,?,-15%
CCN1c2cc(C(=O)Nc3ccc(OC)cc3)ccc2C(=O)N2CCCCC21 (centres undefined),?,i,-2%,?,i
O=C(Nc1ccc(Cl)cc1Cl)c1cc2cccnn2n1,?,0.32µM*,2.2µM*,?,i
O=C(CC1CCCC1)N1CC[C@@H]2COCCN(Cc3ccccc3)[C@@H]2C1,79µM*,i,-2%,-28%,i
CN(C)c1ccc(CN2CCOC[C@H]2c2ncc(-c3ccncc3)[nH]2)cc1,-24%[172 µM],i,3%[70.6 µM],1%[174 µM],-27%[88.5 µM]
O=C(Cc1cccc(Cl)c1)N1CCN(c2nccc(Nc3ccccc3F)n2)CC1,28µM*,.,.,?,-4%
COc1ccc(N2CCN(c3nc(C(=O)N4CCC(C)CC4)cs3)CC2)cc1,40µM*,?,?,40µM*,-24%
O=C(C1CCCN(C(=O)C2CCCC2)C1)N1CCC(N2Cc3cccn3C2=O)CC1 (centres undefined),-4%,.,.,-21%,i
COc1ccccc1-c1ncc2c(n1)OCCN(Cc1ccc(F)cc1F)C2=O,-35%[172 µM],i,-3%[70.6 µM],?,-17%[88.5 µM]
CCN1c2cc(C(=O)Nc3ccc(SC)cc3)ccc2C(=O)N2CCCCC21 (centres undefined),?,?,-25%,40µM*,i
CCNC(=O)c1c(C)oc2c1CN(Cc1ccc(Br)o1)CC2,?,i,-2%,?,?
O=C(c1cc2ccccc2[nH]1)N1CCC(c2noc(C3CC3)n2)C1 (centres undefined),?,28µM*,?,?,-1%
SMILES,HEK293 tox,Luciferase inh,hNpr1 antagonist,NIH3T3 tox,GPT2 inh
OCCC1CN(c2ccc(-c3nc(CCCc4ccccc4)no3)cn2)CCO1 (centres undefined),50µM*,i,?,?,-14%[11.5 µM]
N#Cc1ccc(C(=O)N2CCC3(CC2)NC(=O)N(Cc2cccc(Cl)c2)C3=O)cc1,?,i,?,?,i
O=C(Nc1ccccc1)N1CCCN(c2ccc3nnc(C4CC4)n3n2)CC1,-3%,.,.,-6%,.
O=C(c1ccc(Cl)cc1)N1CCCC(C(=O)N2CCC(c3nc4ncccc4[nH]3)C2)C1 (centres undefined),-3%,.,.,-2%,i
COc1ccc(-c2ccc(C(=O)N3CCN(C(=O)C4CCCC4)CC3)cc2)nn1,-20%,.,.,-23%,.
COc1ccc(Cl)cc1-c1cc2c(cn1)CN(Cc1cccnc1)CCN2,?,i,-6%[70.6 µM],?,1%[88.5 µM]
COc1ccc(-c2noc([C@@H]3CCCN3C(=O)c3cc(C)cc(C)c3)n2)cc1OC,32µM*,i,-1%,?,i
CCc1nc2c(c(-c3ccc(Cl)cc3)n1)CN(Cc1ccc(OC)cc1)CC2,?,i,2%,35µM*,i
Cc1ccc(Cn2cc(-c3ccncc3)cc2C(=O)N2CCCCCC2)cc1,?,?,-4%,?,i
Cc1ccc(-c2cc(N3CCC(CNC(=O)c4cccc(N(C)C)c4)CC3)n[nH]2)cc1,?,?,-20%,?,4%
COc1ccc(C(=O)N2CCCC3(CC(c4cccc(C(F)(F)F)c4)=NO3)C2)cc1 (centres undefined),?,i,-23%,?,-5%
COc1ccc(C(=O)Nc2ccc([C@H]3OCC(=O)N(C(C)C)[C@@H]3CO)cc2)cc1OC,-6%[172 µM],i,-5%[70.6 µM],-8%[174 µM],-21%[88.5 µM]
Cc1oc2c(c1C(=O)N1CCSCC1)CN(Cc1cccc(F)c1)CC2,-18%,i,0%,-21%,i
CN(Cc1ccccc1)C(=O)C[C@@H]1c2nc(NC(=O)c3ccc(F)cc3)sc2C[C@@H]2[C@](C)(CO)[C@H](O)CC[C@]21C,?,i,-10%,25µM*,i
CC1Oc2ccc(NC(=O)c3ccccc3Cl)cc2CN(Cc2ccccc2F)C1=O (centres undefined),?,i,-11%,?,?
O=C(NCCc1ccc(Cl)cc1Cl)C1CNCCO1 (centres undefined),-2%,i,-4%,-25%,3%
CC(C)C[C@@H]1N[C@H](C(=O)NCC2CC2)Cc2c[nH]c3cccc1c23,35µM*,i,-23%[70.6 µM],?,-21%[88.5 µM]
Cc1ccc(OC2(C(=O)NCC3COc4ccccc4O3)CCNCC2)cc1 (centres undefined),35µM*,i,4%,32µM*,i
CN1CCN(c2cc(=O)c3ccnc(NCc4ccccc4)c3o2)CC1,i,i,4%[70.6 µM],?,-2%[88.5 µM]
O=C(c1ccccc1F)N1CCCC(C(=O)N2CCCC(c3nc4ccncc4[nH]3)C2)C1 (centres undefined),-21%,.,.,-36%,i
OCC1(Cc2ccccc2)CCCN(Cc2cnn(-c3cccc(Cl)c3)c2)C1 (centres undefined),79µM*,i,-1%,79µM*,-15%
COc1ccccc1Nc1ccnc(N2CCCC(C(=O)NCCc3ccc(Cl)cc3)C2)n1 (centres undefined),?,.,.,?,-7%
Cc1ccc2c(n1)N(C)[C@H](CO)CCN(CC1CCCCC1)C2,45µM*,i,-3%[70.6 µM],?,-25%[88.5 µM]
